The values that follow come from PubChem BioAssay (EPA / NIEHS).

The source made the active and inactive calls. The calls were made as follows: active = hit-call score of the fitted dose curve at least 0.9, where 1 is the maximum; inactive = score below 0.9.

The experiment is described as follows: ATG_NFI_CIS: Attagene CIS-FACTORIAL HepG2 Assay for human Nuclear Factor I (NFI) (AID 2282989). To be noted: HepG2 cis-regulatory reporter, NFI response element transcription; actives raise or lower the signal. Here is the method: ATG_CIS is a cell-based, multiplexed-readout assay that uses HepG2, a human liver cell line, with measurements taken at 24 hours after chemical dosing in a 24-well plate.ATG_NFI_CIS is one of 52 assay component(s) measured or calculated from the ATG_CIS assay. It is designed to make measurements of mRNA induction, a form of inducible reporter, as detected with fluorescence intensity signals by Reverse transcription polymerase chain reaction (RT-PCR) and Capillary electrophoresis technology.Data from the assay component ATG_NFI_CIS was analyzed into 1 assay endpoint. This assay endpoint, ATG_NFI_CIS, was analyzed with bidirectional fitting relative to DMSO as the negative control and baseline of activity. Using a type of inducible reporter, measures of mRNA for gain or loss-of-signal activity can be used to understand the reporter gene at the transcription factor-level as they relate to the gene NFIA. Furthermore, this assay endpoint can be referred to as a primary readout, because this assay has produced multiple assay endpoints where this one serves a reporter gene function. To generalize the intended target to other relatable targets, this assay endpoint is annotated to the dna binding intended target family, where the subfamily is nuclear factor I.
Human liver HepG2 cells are transiently transfected with multiple reporter transcription units (MRTUs) in 6-well plates using FuGene 6 reagent (Roche; 3 ml FuGene/1 mg DNA). The MRTU constructs are regulated by a cis-regulating element (promoter). […] A major difference between the CIS and TRANS system is that in CIS activities of endogenous TFs are measured, whereas the TRANS assay evaluates changes in activities of exogenous, chimeric NR-Gal4 proteins. […] At the end of 24 hour incubation, total RNA was isolated using TriZol reagent (Invitrogen). The isolated RNA is then reverse-transcribed using oligo(dT) primer and Mo-MLV reverse transcriptase (Invitrogen) with DNAse I (Ambion) treatment for 30 min. The one-tenth of the produced cDNA was amplified by PCR using Taq DNA polymerase (Invitrogen) and two reporter sequence-specific primers. The PCR products were fluorescently labeled by primer extension with 6-arboxyfluorescein (6-FAM) 5'-labeled reporter sequence-specific primer (2 min at 95 C, 20 s at 68 C and 10 min at 72 C) and these products were digested with 5U of HpaI (New England Biolabs) for 2h at 37 C. The fragments were purified using Qiaquick PCR columns (Qiagen), analyzed on an ABI 3130xL genetic analyzer (Applied Biosystems) with peak positions identified by using a set of X-rhodamine (ROX)-labeled MapMarker1000 molecular weight standards (BioVentures). The raw capillary electrophoresis data was processed using Attagraph software (Attagene).
Turning to `Cc1ccc(C(C)C)c(O)c1`, the compound was called inactive.

With `COc1cc(/C=C/C(=O)CC(=O)/C=C/c2ccc(O)c(OC)c2)ccc1O`, the AC50 was 33.4 µM (active).

For `Cc1ccc2ncccc2c1`, the result was inactive.

Regarding `COc1cc(-c2nc(NC(=O)c3cc4cc(C)cc(C)c4n3CC(=O)O)sc2CCC2CCCCC2)c(OC)cc1Cl`, the AC50 was 27 µM (active).

Turning to `CC(=O)C(C)=CC1C(C)=CCCC1(C)C` (stereo not given), the compound was called inactive.

On to `Cc1oc(-c2ccccc2)nc1CCOc1cccc2c1ccn2CCC(=O)O`, for which the compound was classed as inactive.

For the compound `OC[C@@H](O)[C@@H](O)[C@H](O)[C@H](O)CO`, the outcome was inactive.

For `Clc1cc(Cl)c(Cl)cc1Cl`, the outcome was inactive.

As to `CCOc1ccc2c(c1)C(C)=CC(C)(C)N2`, the AC50 is 166 µM (active).

In the case of `O=c1c(O)c(-c2ccc(O)c(O)c2)oc2cc(O)cc(O)c12`, the call was inactive.

Take `COc1cccc2c1C(=O)c1c(O)c3c(c(O)c1C2=O)C[C@@](O)(C(=O)CO)C[C@@H]3O[C@H]1C[C@H](N)[C@H](O)[C@H](C)O1`: the result was inactive.

`O=C(N[C@@H](Cc1ccccc1)[C@@H](O)C(=O)N1C[C@@H](O)[C@@H](O)C1)c1cc2cc(Cl)ccc2[nH]1`: the result was inactive.

Take `Nc1nc(N)c2nc(CNc3ccc(C(=O)N[C@@H](CCC(=O)O)C(=O)O)cc3)cnc2n1`: the compound was called inactive.

For the compound `CCCCCCCCCCCCCO`, the compound was classed as inactive.

Consider `Cc1ccc(Cl)cc1`, for which the result was inactive.

On to `CCOC(=O)C(C)(C)Oc1ccc(Cl)cc1`, for which the compound was called inactive.

`Cc1ccc(C)c(C)c1`: the call was inactive.

Regarding `O=[N+]([O-])C(CO)(CO)CO`, the compound was called inactive.

On to `CC(CO)OC(C)CO` (stereo not given) (tested in a mixture with another compound), for which the compound was called inactive.

`c1cc(-c2ccncc2)ccn1`: the compound was called inactive.

Take `Cc1ccc(N(C)C)cc1`: the call was inactive.

Take `CCCCCC(=O)O`: the compound was classed as inactive.

For the compound `Nc1ccc2c(c1)C(=O)c1ccccc1C2=O`, the call was inactive.

`Cc1cc(=O)[nH]c(=S)[nH]1`: the result was inactive.

For the compound `C=CCc1ccc(O)c(OC)c1`, the result was inactive.

With `CCc1c(C(=O)NN2CCCCC2)nn(-c2ccc(Cl)cc2Cl)c1-c1ccc(Br)cc1`, the compound was called inactive.

For the compound `C=CCOC(=O)c1ccccc1C(=O)OCC=C`, the compound was called inactive.

For the compound `CN1CCN(Cc2cc(-c3ccc4[nH]c(=O)oc4c3)co2)[C@@H](c2ccc(F)cc2)C1`, the outcome was inactive.

With `CC(=O)Oc1ccccc1C(=O)O`, the compound was classed as inactive.

Regarding `CNCc1cc(F)ccc1Oc1ccc(Cl)c(Cl)c1`, the result was inactive.

For `C1CCC(SSC2CCCCC2)CC1`, the AC50 was 161 µM (active).

Turning to `CCCCOC(=O)CCCCCCCCC(=O)OCCCC`, the compound was called inactive.

With `O=C(O)Cc1ccccc1Nc1c(Cl)cccc1Cl`, the call was inactive.

In the case of `Cc1cc(NC(=O)C(=O)O)cc(C)c1Oc1ccc(O)c2c1CCC2`, the call was inactive.

In the case of `COc1cc(C=O)ccc1O`, the compound was classed as inactive.

Consider `CC1(C)CC(N=C=O)CC(C)(CN=C=O)C1` (stereo not given), for which the outcome was inactive.

`NS(=O)(=O)c1cc2c(cc1Cl)NCNS2(=O)=O`: the outcome was inactive.

For the compound `CCCCCCOCCO`, the outcome was inactive.

For `CCCCCCCCCCCC(=O)OC`, the result was inactive.

With `Cc1nc(C)nc(N2C[C@@H](C)N(c3ccnc([C@@H](C)O)n3)[C@@H](C)C2)n1`, the result was inactive.
